In the library only some 3.3% were active in any assay of this set; here they are far more common.
FH mod: Identification of activators of human fumarate hydratase by quantitative high-throughput screening; Fumarate hydratase, mitochondrial (Homo sapiens), P07954; FH coupled MDH/diaphorase resazurin fluorescence, 15 min; Potency, µM (top dose mostly 79.9 µM), inactives show top-dose activity change, negative = inhibition, usual class: inhibitors; hit rate 0.22% among 54,000; AID 1347055, 2019; note: potency is the fitted concentration of half-maximal effect; % is set by controls: 0 for no effect and ±100 for the full control effect; the screen sought activators but most active calls are inhibition curves; nearly all actives have a fitted effect of over 45% in size
Target sequence (P07954 whole entry, looked up): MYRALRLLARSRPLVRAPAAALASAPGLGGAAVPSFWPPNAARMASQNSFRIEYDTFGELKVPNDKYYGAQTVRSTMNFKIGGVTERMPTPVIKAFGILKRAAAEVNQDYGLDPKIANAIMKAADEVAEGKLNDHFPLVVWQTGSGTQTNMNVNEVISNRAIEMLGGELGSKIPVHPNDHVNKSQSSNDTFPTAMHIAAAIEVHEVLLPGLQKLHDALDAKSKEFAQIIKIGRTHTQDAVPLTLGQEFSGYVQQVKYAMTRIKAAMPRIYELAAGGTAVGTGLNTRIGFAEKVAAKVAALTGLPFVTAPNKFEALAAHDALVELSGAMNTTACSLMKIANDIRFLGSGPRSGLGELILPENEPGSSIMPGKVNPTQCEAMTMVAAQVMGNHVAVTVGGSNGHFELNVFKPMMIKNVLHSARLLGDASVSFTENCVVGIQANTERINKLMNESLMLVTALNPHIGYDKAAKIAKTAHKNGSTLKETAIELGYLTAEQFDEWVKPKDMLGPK
PMP22 txn: Cell-based coincidence reporter assay to measure PMP22 gene transcription in S16 Pmp22-F2sN cells - Primary screen | S16 Pmp22-F2sN Schwann cells, FLuc/NLuc coincidence luminescence, 24 h | Potency, µM (doses to about 57.5 µM), for inactives: top-dose activity change, negative = inhibition, hits mostly inhibitors | hit rate 2% among 43,000 | AID 1508649, 2021; active = clear falling dose curves in both reporters; inconclusive = both reporters move, but less clearly or upward; inactive = either reporter flat; the % is the NLuc reporter signal; note: potency is the fitted concentration of half-maximal effect; % is set by controls: 0 for no effect and ±100 for the full control effect
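Schwann cells carrying the coincidence reporter were exposed to library compounds for 24 h at 37C, then lysed and read for FLuc and, after quenching, NLuc luminescence on a CCD imager.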
pS6 MEF inh: Acumen qHTS Assay for Inhibitors of the mTORC1 Signaling Pathway in MEF (Tsc2-/-, p53-/-) Cells: Sytravon. hit rate 0.78% among 44,000. Tsc2-/- p53-/- MEF, phospho-rpS6 immunofluorescence/PI, 24 h. Potency, µM (top dose mostly 38.3 µM), without a hit: at the top dose activity change, negative = inhibition, usual class: inhibitors;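 note: potency is the fitted concentration of half-maximal effect; plate controls were DMSO for no effect and rapamycin for full effect; nearly all actives have a fitted effect of over 50% in size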
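Compounds act on Tsc2-/-, p53-/- fibroblasts carrying an empty vector for 24 h before fixation and dual staining for phospho-S6 and DNA (propidium iodide). Values are percentages of cells above a rapamycin-defined pS6/PI threshold.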
S16 F2sN tox: Cell viability qHTS assay in S16 Pmp22-F2sN cells | AID 1508642, 2021 | Potency, µM (highest dose often 57.5 µM), inactives show at the top dose activity change, negative = cytotoxicity, most hits filed as cytotoxic | hit rate 0.48% among 43,000 | S16 Pmp22-F2sN Schwann cells viability, CellTiter-Glo, 24 h; note: potency is the fitted concentration of half-maximal effect; % is set by controls: 0 for no effect and ±100 for the full control effect; nearly all actives have a fitted effect of over 65% in size
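Viability was measured by CellTiter-Glo luminescence (15 min, room temperature). This followed 24 h at 37 °C of compound exposure (23 nL pin transfer) in S16 Pmp22-F2sN Schwann cells, 500-1,000 per well.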
HTT-AS promoter: Primary qHTS for Identification of Small Molecule Activators of Huntingtin-Antisense Promoter Activity; HEK293 HTT-AS promoter firefly luciferase reporter, 24 h; response scale: percent change from vehicle, -100% = no light; Potency, µM (titrated, usually from 57.5 µM), for the others: at the top dose activity change, positive = activation, hits mostly activators; hit rate 0.24% among 48,000; AID 1508624, 2021; note: potency is the fitted concentration of half-maximal effect; nearly all actives have a fitted effect of over 55% in size
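HEK293 Fluc reporter, 2,500 cells/well, 24 h pre-culture; cpds up to 57.5 uM final, 24 h 37 degrees C; Dual-Glo, 10 min RT; normalized vehicle = 0%, zero RLU = -100%.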
HTT promoter inh: Primary qHTS for Identification of Small Molecule Inhibitors of Huntingtin Promoter Activity; HEK293 HTT promoter firefly luciferase reporter, 24 h; hit rate 0.93% among 48,000; Potency, µM (highest dose often 57.5 µM), for the others: at the top dose activity change, negative = inhibition, hits mostly inhibitors; note: potency is the fitted concentration of half-maximal effect; nearly all actives have a fitted effect of over 50% in size
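Firefly luciferase readout (Dual-Glo, 10 min RT) after 24 h, 37 °C compound exposure (final up to 57.5 uM) of HEK293 reporter cells cultured 24 h beforehand; PTC124 at 50 uM final as control inhibitor; activity scaled vehicle 0%, zero RLU -100%.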
NLuc sat counter: Biochemical NLuc saturation counterscreen for small molecule modulators of PMP22 gene expression - Nano-Glo assay | Secreted NLuc enzyme (filtered S16 cell medium), Nano-Glo luminescence | Potency, µM (titrated, usually from 57.5 µM), for inactives: at the top dose activity change, negative = inhibition, actives largely listed as inhibitors | shares compounds with PMP22 txn | hit rate 4% among 690; note: potency is the fitted concentration of half-maximal effect; % is set by controls: 0 for no effect and ±100 for the full control effect
NLuc Km counter: Biochemical coelenterazine-based NLuc counterscreen for small molecule modulators of PMP22 gene expression - Km assay | shares compounds with PMP22 txn | secreted NLuc enzyme, coelenterazine luminescence, Km conditions | Potency, µM (top dose mostly 57.5 µM), without a hit: at the top dose activity change, negative = inhibition, usual class: inhibitors | hit rate 5% among 690 | AID 1508639, 2021; note: potency is the fitted concentration of half-maximal effect; % is set by controls: 0 for no effect and ±100 for the full control effect
FLuc ctr PMP22: Biochemical FLuc counterscreen for small molecule modulators of PMP22 gene expression; shares compounds with PMP22 txn; purified P. pyralis FLuc, luminescence, 10 min; Potency, µM (titrated, usually from 57.5 µM), for inactives: at the highest dose activity, negative = inhibition, usual class: inhibitors; 690 tested, under 10 active; note: % of control where 0% means no effect
S16 F2sN tox cnf: Cell viability qHTS assay in S16 Pmp22-F2sN cells - Confirmatory screen; S16 Schwann cells viability, CellTiter-Glo ATP luminescence, 24 h; hit rate 7% among 690; Potency, µM (series often up to 57.5 µM), without a hit: top-dose activity change, negative = viability loss, actives largely listed as cytotoxic; shares compounds with PMP22 txn; AID 1508641, 2021; note: potency is the fitted concentration of half-maximal effect; % is set by controls: 0 for no effect and ±100 for the full control effect
PMP22 txn conf: Cell-based coincidence reporter assay to measure PMP22 gene transcription in S16 Pmp22-F2sN cells - Confirmatory screen; shares compounds with PMP22 txn; S16 Schwann cells Pmp22-F2sN, dual luciferase, 24 h; Potency, µM (series often up to 57.5 µM), for inactives: top-dose activity change, negative = inhibition, most hits filed as inhibitors; hit rate 22% among 690; active = clear falling dose curves in both reporters; inconclusive = both reporters move, but less clearly or upward; inactive = either reporter flat; the % is the FLuc reporter signal; note: potency is the fitted concentration of half-maximal effect
PMP22 prot conf: Cell-based HiBiT reporter assay to measure PMP22 protein expression in S16 Pmp22-HiBiT cells - Confirmatory screen. S16 Schwann cells Pmp22-HiBiT, luminescence, 48 h. Potency, µM (top dose mostly 27.9 µM), for the others: at the top dose activity change, negative = inhibition, most hits filed as inhibitors. 95 tested, under 10 active. AID 1508647, 2021. shares compounds with PMP22 txn
Target sequence (P25094 whole entry, looked up): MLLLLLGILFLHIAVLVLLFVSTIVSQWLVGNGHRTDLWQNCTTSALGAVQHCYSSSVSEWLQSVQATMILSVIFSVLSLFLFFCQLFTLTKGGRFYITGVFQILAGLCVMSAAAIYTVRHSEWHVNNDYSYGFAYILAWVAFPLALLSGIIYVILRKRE
An asterisk follows results filed as active; ? = inconclusive; nt = not tested or not shown; [ ] = dose if it differs, or a comment. Unless noted, calls come from the whole dose curve; as a rule, active = well fitted curve in the direction sought with a large enough effect; inconclusive = small, poorly fitted or top-dose-only effect, or another doubt; inactive = no such curve, though single readings can be large; an effect the other way counts as inactive or inconclusive.

SMILES	FH mod	PMP22 txn	pS6 MEF inh	S16 F2sN tox	HTT-AS promoter	HTT promoter inh	NLuc sat counter	NLuc Km counter	FLuc ctr PMP22	S16 F2sN tox cnf	PMP22 txn conf	others
Cc1ccc(S(=O)(=O)Nc2cc3c(cc2N2CCOCC2)n(C)c(=O)n3C)c(C)c1	?	15µM*	2%	?	-22%	-14%	-4%	-3%	5%	-9%	-45%
COc1ccccc1CNC(=O)CSc1nnc(C)c2c(C)n(-c3ccccc3)nc12	17%	15µM*	0%	?	-46%	?	?	4%	-3%	-1%	?	PMP22 prot conf=?
CCn1c(=O)cc(OCC(=O)N2CCN(c3ccccc3OC)CC2)c2ccccc21	-8%	17µM*	0%	-12%	-4%	-2%	-14%	-17%	5%	9%	-12%
COc1ccc(C2=C(C)C(=NCCCN3CCN(c4cc(C)ccc4C)CC3)NS2(=O)=O)cc1	-11%	15µM*	-4%	1%	-36%	?	-7%	-2%	2%	-5%	?
Cc1oc(-c2ccc(Cl)cc2)nc1CN1CCCC(C(=O)NCc2ccccc2)C1 (centres undefined)	-13%	18µM*	-1%	-29%	-40%	?	?	?	-6%	-24%	?
CCOc1ccccc1NC(=O)CN1c2ccccc2S(=O)(=O)c2ccccc21	-18%	1%	-12%	?	-20%	-17%	nt	nt	nt	nt	nt
C/C=C(/C)C(=O)O[C@@H]1C[C@@H](OC(=O)/C(C)=C\C)[C@@]2(C)C3C(=O)C=C(C)C2C3C1(C)C	-3%[53.3 µM]	nt	nt	nt	nt	nt	nt	nt	nt	nt	nt
COc1cccc(-c2nc(CS(=O)(=O)CC(=O)N3CCN(c4ccccc4)CC3)c(C)o2)c1	?	10%	0%	1%	-26%	?	nt	nt	nt	nt	nt
C=C1CCC2C(C)(COC3OC(COC(=O)CC(=O)O)C(O)C(O)C3O)CCCC2(C)C1CCC1=CCOC1=O (centres undefined)	2%[53.3 µM]	nt	nt	nt	nt	nt	nt	nt	nt	nt	nt
CCCCc1ccc(C(=O)Nc2cc(-c3ccc(Cl)cc3)nn2-c2ccc(Cl)cc2)cc1	0%	nt	nt	nt	nt	nt	nt	nt	nt	nt	nt
C=C1CCC2C(C)(C(=O)O)CCCC2(C)C1CCC(C)CC(=O)O (centres undefined)	-4%[53.3 µM]	nt	nt	nt	nt	nt	nt	nt	nt	nt	nt
CCSc1nnc2c(n1)OC(c1ccc(C)cc1)N(C(C)=O)c1ccccc1-2 (centres undefined)	7%	?	-2%	-25%	0%	-31%	?	-17%	5%	-4%	-7%
CCCSc1oc(-c2cccs2)nc1S(=O)(=O)c1ccc(C)cc1	-18%	-11%	0%	3%	-15%	?	nt	nt	nt	nt	nt
Cc1ccc(Cl)cc1Nc1nn2c(=O)c3ccc(C(=O)NCc4cccs4)cc3nc2s1	3%	8.4µM*	-1%	25µM*	-42%	?	-8%	-3%	0%	27µM*	?
CCCC(=O)Nc1nnc(SCc2cc(=O)c3ccc(C)cc3[nH]2)s1	2%	6.8µM*	?	-22%	-52%	?	?	?	-12%	-23%	?
Cc1cccc(NC(=O)CCNS(=O)(=O)c2cccc3nonc23)c1	3%	3%	-19%	16%	2%	1%	nt	nt	nt	nt	nt
CS(=O)(=O)NCC1CCC(Nc2nc3c(s2)CCSc2ccccc2-3)CC1 (centres undefined)	-8%	nt	nt	nt	nt	nt	nt	nt	nt	nt	nt
Cc1cccc(CCn2c(=O)c3ccccc3n(CC(=O)Nc3ccccc3F)c2=O)c1	3%	16µM*	-19%	25%	-22%	0%	-2%	4%	3%	-8%	-22%
COc1ccc(OC)c(CNC(=O)c2c(C)oc3ncn(CC(C)C)c(=O)c23)c1	-21%	10µM*	1%	?	-16%	?	?	?	3%	-16%	?

Screens as filed in PubChem.
